Results: PubChem BioAssay (NCI)
About 83,000 compounds went through this panel and 20% of them were active in at least one assay; those are over-represented in the sample as a whole.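 Results are percent growth after 48 hours of single-concentration exposure. 100 means growth as in untreated cells, lower positive values show inhibition; negative values down to -100 show cell death.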 A number with no mark means an inactive call. Activity calls are given as the source filed them. Rule for the calls: active = growth percent below 10; inactive = the rest.

What was measured:
Assay in all cases: NCI-60 one-dose screen, 48 h (100 = growth as untreated, 0 = no growth, -100 = all killed)
Conditions in all cases: 10 µM
DU-145 prostate = test system: DU-145 prostate
K-562 leukemia = test system: K-562 leukemia
MALME-3M melanoma = test system: MALME-3M melanoma
MDA-MB-231 breast = test system: MDA-MB-231 breast
RXF 393 renal = test system: RXF 393 renal
SF-268 CNS = test system: SF-268 CNS
SF-295 CNS = test system: SF-295 CNS
SF-539 CNS = test system: SF-539 CNS
HCT-15 colon = test system: HCT-15 colon
HT29 colon = test system: HT29 colon
SNB-75 CNS = test system: SNB-75 CNS
SNB-19 CNS = test system: SNB-19 CNS
U251 CNS = test system: U251 CNS
SK-MEL-5 melanoma = test system: SK-MEL-5 melanoma
UACC-62 melanoma = test system: UACC-62 melanoma
LOX IMVI melanoma = test system: LOX IMVI melanoma
SK-MEL-28 melanoma = test system: SK-MEL-28 melanoma
M14 melanoma = test system: M14 melanoma
PC-3 prostate = test system: PC-3 prostate
UACC-257 melanoma = test system: UACC-257 melanoma

Compound | growth (DU-145 prostate) | growth (K-562 leukemia) | growth (MALME-3M melanoma) | growth (MDA-MB-231 breast) | growth (RXF 393 renal) | growth (SF-268 CNS) | growth (SF-295 CNS) | growth (SF-539 CNS) | growth (HCT-15 colon) [%] | growth (HT29 colon) | growth (SNB-75 CNS) | growth (SNB-19 CNS) | growth (U251 CNS) | growth (SK-MEL-5 melanoma) | growth (UACC-62 melanoma) | growth (LOX IMVI melanoma) | growth (SK-MEL-28 melanoma) | growth (M14 melanoma) | growth (PC-3 prostate) | growth (UACC-257 melanoma)
CCn1cc(CNc2ccc(C(=O)Nc3ccc4ccccc4c3)cc2)c(C)n1 | 61.2% | 59.5% | 62.5% | 83.8% | 86% | 76.4% | 64.2% | 83.3% | 55.8 | 75.7% | 71.8% | 77.6% | 84.5% | -31.5% (active) | 60% | 62.5% | 77.8% | – | – | –
CCn1c(SCCc2ccccc2)nnc1-c1nn(-c2ccc(Cl)cc2Cl)c(-c2ccc(Cl)cc2)c1C | 84.7% | 48.1% | 96% | 81.1% | 66% | 77.4% | 65.7% | 85.9% | 45.6 | – | 90.7% | 76.7% | 54.7% | 74.3% | 68.6% | 63.8% | 79.2% | 72.8% | 39.8% | –
COc1ccc(-c2nn(-c3cccc(Cl)c3)cc2/C=C2\NC(=S)N(c3ccc(Cl)cc3)C2=O)cc1 | 21.4% | -12.2% (active) | 19.1% | 11.8% | -7.45% (active) | 38% | – | 75.3% | – | 9.73% (active) | 0.109% (active) | 63.2% | – | 24.2% | 3.65% (active) | 1.65% (active) | -33.5% (active) | 4.39% (active) | 42.5% | 1.55% (active)
CCCCCCCCCCCCCCCCCC[n+]1ccc2c(C)c3c(c(C)c2c1)c1cc(O)ccc1n3CC | 40.4% | 9.4% (active) | -55.2% (active) | 19% | -7.68% (active) | 4.77% (active) | -1.22% (active) | -21.2% (active) | 48.8 | 17.2% | 24.5% | 5.25% (active) | -34.9% (active) | -94.2% (active) | -11.8% (active) | 20.6% | 7.4% (active) | -2.39% (active) | – | –
CSc1ccc(-c2cc(-c3ccc(NC(=O)CCCN4CCCC4)cc3)nc(-c3ccc(NC(=O)CCCN4CCCC4)cc3)c2)cc1 | 104% | -36.4% (active) | 88.4% | -4.05% (active) | 51.1% | 48.6% | – | 75.7% | 88.6 | 21.9% | 45.2% | 49.2% | – | 91.8% | 93.4% | – | 94.7% | 88.4% | 40.8% | 95.3%
COc1cc(-c2csc(NC(=O)Nc3ccc(Cl)c(C(F)(F)F)c3)n2)cc(OC)c1OC | 14.4% | 14.2% | -28.1% (active) | -32.2% (active) | -6.49% (active) | 21.3% | -34.7% (active) | 5.05% (active) | 10.5 | – | -7.01% (active) | 13.2% | -9.73% (active) | -79.9% (active) | 1.56% (active) | -19.2% (active) | 15.3% | -4.86% (active) | -0.311% (active) | –
CCOC(=O)CSc1nc(-c2cc(OC)ccc2OC)cc(-c2ccc(OC)cc2)c1C#N | 75.2% | 106% | 98.8% | 83.9% | 70.3% | 73.9% | 70.3% | 64.6% | 69.1 | 64.2% | 97.5% | 94.2% | 86.7% | 80% | 71% | 85.5% | 84.8% | 76.9% | – | –
COc1cc(C(=O)/C=C/c2c[nH]c3ccccc23)cc(OC)c1OC | 5.54% (active) | 11.3% | 52.5% | 13% | 43% | 20.3% | 16.9% | -1.84% (active) | 19 | -21.1% (active) | 45.9% | 34.9% | 14.7% | -53.1% (active) | 30.6% | 14.4% | 64.7% | – | 35.4% | –
COc1cc2ncnc(NC3CCC(O)CC3)c2cc1OC (stereo unspecified) | 102% | 58.2% | 103% | 93.7% | 102% | 101% | 94.9% | 95.4% | 101 | 90% | 91.9% | – | 90.2% | 98.6% | 97.1% | 95.3% | 108% | 98.8% | 87.7% | –
Nc1ccc(-c2cccs2)cc1NC(=O)c1ccc(CCCC(=O)Nc2ccc(C3CC3N)cc2)cc1 (stereo unspecified) | 84.6% | -30.7% (active) | 75.1% | 47.1% | 77% | 104% | 84% | 77% | 87.2 | – | 111% | 90.8% | 7.02% (active) | 20% | 45.5% | 19% | 83.1% | 70.8% | – | –
O=C(O)c1ccc(-n2cc(CNc3ccc(Cl)cc3)c(-c3ccccc3)n2)cc1 | 95.7% | 77.5% | 79.9% | 88.6% | 98.6% | 100% | 80.5% | 82.6% | 70.5 | 102% | 78.4% | 94.8% | 93.5% | 87.6% | 67.6% | 74.3% | – | – | 97.2% | –
c1cncc(-c2csc(-c3c[nH]c4ccccc34)n2)c1 | 103% | 97.7% | 78.8% | 73.5% | 111% | 92.5% | 92.6% | 84.9% | 85.4 | 92.4% | 63.7% | 95.5% | 90.9% | 84.5% | 88.7% | 87% | 103% | 85.8% | – | –
O=C(CCCCNC(=O)c1nc(-c2ccccc2)n(-c2ccccc2)n1)NO | 98.6% | 81.7% | 23.5% | 86.2% | 84.2% | 90.1% | 93.6% | 65.1% | 91.3 | 73.6% | 70.8% | – | 65.9% | 62.2% | 37.5% | 96.9% | 75.2% | 66.8% | – | –
COc1ccc([C@H]2[C@H](C(=O)Nc3cccnc3)c3ccccc3C(=O)N2c2ccccc2)cc1 | 107% | 99.9% | 108% | 95.9% | 94.2% | 93.9% | 70.7% | 114% | 78.1 | 81.3% | 98.9% | 88.4% | 74.8% | 79.4% | 92.3% | 92.5% | 102% | 86.2% | – | –
O=C1c2c(c3c4ccccc4n(CCCCCCN4CCOCC4)c3c3[nH]c4ccccc4c23)C(=O)N1O | 109% | -32.9% (active) | 117% | 48.5% | 90.3% | 92.9% | 108% | 92.4% | 16.5 | 24.3% | 74.9% | – | -23.2% (active) | 23.4% | 82.7% | -88.4% (active) | 118% | 81.9% | – | –
O=C(CCNC(=O)c1nc(-c2ccccc2)n(-c2ccc(Cl)cc2)n1)NO | 102% | 105% | 97.4% | 102% | 99.6% | 93.9% | 99% | 84.6% | 104 | 89.8% | 99.1% | – | 96.1% | 103% | 100% | 98.5% | 101% | 97% | 89.6% | –
